Measured values as given in PubChem BioAssay.
Results filed as inconclusive are left out. The source made the active and inactive calls. Unless noted, no rule for the calls is given here.

Tests used:
[1] = stimulators of insulin release from INS-1E, primary screen, cell-based, 5 mM glucose, NPC library (AID 1117329;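 active = compound raises insulin release from rat beta cells at 5 mM glucose, no numeric limit stated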); settings: rat INS-1E insulin secretion, at 10 µM, stronger effect = higher value
[2] = growth inhibition of GSK3B-pretreated HCT116 cells – cell-based, CellTiter-Glo, 0.2 to 20 µM (AID 1117336;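 active = compounds lowering colon cancer cell viability after pretreatment blocking the GSK3B kinase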); settings: HCT116 viability after GSK3B inhibitor, at 20 µM, stronger effect = higher value
[3] = inhibition of endothelial tube formation, primary screen, imaging, VEGF stimulated, CD31 staining, tube area, NPC library (AID 1117340;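 active = compound that reduces growth-factor-driven endothelial tube area in a mixed cell culture, no cutoff stated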); settings: VEGF-stimulated ADSC/ECFC co-culture, at 10 µM, stronger effect = higher value
[4] = glucagon-like peptide 1 release enhancers, primary assay, NCI-H716 cell line, NPC library (AID 1117341;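 active = compound raises GLP1 secretion from the human gut endocrine cells, with no numeric limit stated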); settings: NCI-H716 cells, at 10 µM, stronger effect = higher value
[5] = HCT116 colon cancer cell growth inhibition, primary screen, CellTiter-Glo luminescence, NPC library (AID 1117342;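 active = compounds that lower survival of HCT116 colon cancer cells in the luminescence readout, no numeric limit stated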); settings: at 20 µM (top of the series)
[6] = CellTiter-Glo luminescent readout of SW480 viability loss, NPC library primary (AID 1117343;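 active = compounds that lower viability of the colon cancer cells in the luminescence readout, with no numeric limit stated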); settings: CellTiter-Glo luminescence; at 20 µM (top of the series)
[7] = decreased DLD-1 cellular survival, CellTiter-Glo luminescent readout, NPC compound collection, primary HTS (AID 1117346;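 active = compounds that lower survival of DLD-1 colon cancer cells in the luminescence readout, no cutoff given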); settings: DLD-1 viability, CellTiter-Glo luminescence; at 20 µM (top of the series)
[8] = modulation of C. elegans fzo-1 (AID 1259413);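 also: fzo-1 mutant C. elegans worms in liquid wells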; settings: C. elegans fzo-1 modulator screen, mean read-out; stronger effect = higher value
[9] = differential killing of epithelial or mesenchymal cells, primary screen, imaging, PC-3E GFP, TEM4-18 mCherry, co-culture (AID 1345086;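 active = compounds killing one labelled cell type while sparing the other, by normalised counts and ratio limits, not self-fluorescent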;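 as to all read-outs here: cells exposed to compound for 72 h before imaging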;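 as to red/green cell ratio (normalised): normalised mesenchymal count divided by normalised epithelial count so high means epithelial killing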); settings: imaging cell counts, at 1 µM; for red/green cell ratio (normalised): actives lie on both sides, counts scaled to control wells, 1 = unselective
[10] = growth inhibition of DIPG glioma cells, dose response, cell-based, SU-DIPG-XVII, MIPE5.0, CellTiter-Glo, qHTS (AID 1347060; cut-off not given, nearly all actives have AC50 up to about 26 µM); settings: SU-DIPG-XVII viability, CellTiter-Glo ATP luminescence
[11] = growth inhibition of DIPG glioma cells, dose response, cell-based, SU-DIPG-XIII, MIPE4.0, CellTiter-Glo, qHTS (AID 1347061; cut-off not given, nearly all actives have AC50 up to about 37 µM;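 also: cells exposed to compound for 48 hours before readout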); settings: SU-DIPG-XIII viability, CellTiter-Glo ATP luminescence
[12] = growth inhibition of DIPG glioma cells, dose response, cell-based, JHH-DIPG-1, MIPE4.0, CellTiter-Glo, qHTS (AID 1347062; cut-off not given, nearly all actives have AC50 up to about 27 µM;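 as to AC50: cells exposed to compound for two days before readout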); settings: JHH-DIPG-1 viability, CellTiter-Glo ATP luminescence
[13] = growth inhibition of DIPG glioma cells, dose response, cell-based, SU-DIPG-IV, MIPE4.0, CellTiter-Glo, qHTS (AID 1347063; cut-off not given, nearly all actives have AC50 up to about 30 µM;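 also: compound exposure lasted 48 hours before the viability readout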); settings: SU-DIPG-IV viability, CellTiter-Glo ATP luminescence
[14] = growth inhibition of DIPG glioma cells, dose response, cell-based, SU-DIPG-XIII, MIPE5.0, CellTiter-Glo, qHTS (AID 1347064; cut-off not given, nearly all actives have AC50 up to about 23 µM); settings: SU-DIPG-XIII viability, CellTiter-Glo ATP luminescence
[15] = measured here: epithelial PC-3E GFP cell survival
[16] = measured here: mesenchymal TEM4-18 mCherry cell survival

CCCc1nc(C)c2c(=O)[nH]c(-c3cc(S(=O)(=O)N4CCN(CC)CC4)ccc3OCC)nn12
inactive: insulin secretion stimulation [1] -0.4% | viability decrease [2] -11.4% | tube area decrease [3] -2.1% | GLP1 secretion stimulation [4] 0.1% | inhibition of viability [5] 23.1% | viability decrease (inhibition) [6] 14.2% | viability decrease (inhibition) [7] -13.5% | mean signal [8] 298 | red/green cell ratio (normalised) [9] 0.94 | outcome [10] | outcome [14]
1.03: normalised cell number [9, 16]
active: AC50 [11] 13.2 µM | AC50 [12] 18.7 µM | AC50 [13] 4.18 µM
1.1: normalised cell number [9, 15]

O=C(O)CCNC(=O)c1ccc(N=Nc2ccc(O)c(C(=O)O)c2)cc1
1.19: normalised cell number [9, 15]
inactive: insulin secretion stimulation [1] 5.4% | viability decrease [2] 5.2% | tube area decrease [3] 11.5% | GLP1 secretion stimulation [4] 1.6% | inhibition of viability [5] 6.1% | viability decrease (inhibition) [7] 6.7% | mean signal [8] 240 | red/green cell ratio (normalised) [9] 1.02 | outcome [10] | outcome [11] | outcome [12] | outcome [14]
active: viability decrease (inhibition) [6] 57.8%
1.21: normalised cell number [9, 16]

CCCOc1ccc(C(=O)OCCN(CC)CC)cc1N
1.3: normalised cell number [9, 16]
1.2: normalised cell number [9, 15]
inactive: insulin secretion stimulation [1] 1.5% | viability decrease [2] 47.8% | tube area decrease [3] -3.5% | GLP1 secretion stimulation [4] -1% | viability decrease (inhibition) [6] 36% | red/green cell ratio (normalised) [9] 1.08 | outcome [10] | outcome [12] | outcome [13] | outcome [14]
active: inhibition of viability [5] 74.2% | viability decrease (inhibition) [7] 90.1% | mean signal [8] 287

Nc1[nH]c(=O)ncc1F
0.89: normalised cell number [9, 15]
0.9: normalised cell number [9, 16]
inactive: insulin secretion stimulation [1] -1.8% | viability decrease [2] -5.1% | tube area decrease [3] -15.9% | GLP1 secretion stimulation [4] 2.3% | inhibition of viability [5] -15.1% | viability decrease (inhibition) [6] -13.1% | viability decrease (inhibition) [7] -0.9% | mean signal [8] 243 | red/green cell ratio (normalised) [9] 1.01 | outcome [10] | outcome [14]

CCOC(=O)[C@H](CCc1ccccc1)N[C@@H](C)C(=O)N1[C@H](C(=O)O)C[C@@H]2CCC[C@@H]21
1.1: normalised cell number [9, 15]
active: AC50 [11] 8.33 µM | AC50 [12] 16.6 µM | AC50 [13] 5.9 µM
0.91: normalised cell number [9, 16]
inactive: insulin secretion stimulation [1] 1.25% | viability decrease [2] 13.8% | tube area decrease [3] -11% | GLP1 secretion stimulation [4] 2.1% | inhibition of viability [5] 6.1% | viability decrease (inhibition) [6] -19% | viability decrease (inhibition) [7] -0.3% | mean signal [8] 226 | red/green cell ratio (normalised) [9] 0.83 | outcome [14]

CNNCc1ccc(C(=O)NC(C)C)cc1
0.95: normalised cell number [9, 15]
1.03: normalised cell number [9, 16]
inactive: insulin secretion stimulation [1] 0.5% | viability decrease [2] -8.6% | tube area decrease [3] 0.7% | GLP1 secretion stimulation [4] -0.6% | inhibition of viability [5] -1.9% | viability decrease (inhibition) [7] -10.5% | mean signal [8] 227 | red/green cell ratio (normalised) [9] 1.09 | outcome [10] | outcome [11] | outcome [12] | outcome [14]
active: viability decrease (inhibition) [6] 5.8%

CN1CCC(=C2c3ccccc3CCc3sccc32)CC1
inactive: insulin secretion stimulation [1] 6.65% | viability decrease [2] 47.1% | tube area decrease [3] 28.1% | GLP1 secretion stimulation [4] 5.3% | inhibition of viability [5] 20.1% | viability decrease (inhibition) [7] 26.9% | mean signal [8] 277 | red/green cell ratio (normalised) [9] 0.85 | outcome [10]
1.11: normalised cell number [9, 15]
active: viability decrease (inhibition) [6] 103% | AC50 [11] 16.6 µM
0.94: normalised cell number [9, 16]

COC1=C(OC)C(=O)C(CCCCCCCCCCO)=C(C)C1=O
active: viability decrease [2] 118% | tube area decrease [3] 66.9% | inhibition of viability [5] 94.2% | viability decrease (inhibition) [6] 120% | viability decrease (inhibition) [7] 82.7%
1.18: normalised cell number [9, 15]
inactive: insulin secretion stimulation [1] 2.2% | GLP1 secretion stimulation [4] 2.2% | mean signal [8] 254 | red/green cell ratio (normalised) [9] 0.83 | outcome [10]
0.98: normalised cell number [9, 16]

COc1cc(OC)c(C(=O)CCCN2CCCC2)c(OC)c1
1: normalised cell number [9, 16]
1.24: normalised cell number [9, 15]
inactive: insulin secretion stimulation [1] -1% | viability decrease [2] -39.3% | tube area decrease [3] 17.2% | GLP1 secretion stimulation [4] 0.3% | inhibition of viability [5] -8% | viability decrease (inhibition) [6] 0.7% | viability decrease (inhibition) [7] -31.7% | mean signal [8] 255 | red/green cell ratio (normalised) [9] 0.81 | outcome [10] | outcome [11] | outcome [12] | outcome [13] | outcome [14]

Cc1cnc(NC(=O)C2=C(O)c3ccccc3S(=O)(=O)N2C)s1
1.05: normalised cell number [9, 16]
inactive: insulin secretion stimulation [1] -1% | viability decrease [2] -14.6% | tube area decrease [3] -8.1% | GLP1 secretion stimulation [4] -2.4% | inhibition of viability [5] 19.1% | viability decrease (inhibition) [6] 23.9% | mean signal [8] 257 | red/green cell ratio (normalised) [9] 0.91 | outcome [10] | outcome [12] | outcome [13] | outcome [14]
1.16: normalised cell number [9, 15]
active: viability decrease (inhibition) [7] 4.7%

Cc1nc2n(c(=O)c1CCN1CCC(c3noc4cc(F)ccc34)CC1)CCCC2
1.02: normalised cell number [9, 15]
1: normalised cell number [9, 16]
inactive: insulin secretion stimulation [1] 2.5% | viability decrease [2] 5.9% | tube area decrease [3] 24.9% | GLP1 secretion stimulation [4] 2.3% | inhibition of viability [5] 24.2% | viability decrease (inhibition) [6] 41.5% | viability decrease (inhibition) [7] 10.7% | mean signal [8] 241 | red/green cell ratio (normalised) [9] 0.98 | outcome [11] | outcome [13]
